HCMV antiviral: human cytomegalovirus inhibition. HFF cells, HCMV-luciferase reporter, 72 h; stronger effect = lower value. activity change, negative = inhibition, % at 57.5 µM. 410,000 compounds, 4.5% hits; in the data active = activity change below about -60%; inconclusive = no clear call, values can overlap the other calls; inactive = above about -39%
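HFF cells seeded 16 h at 37C, treated with compounds, infected with luciferase-reporter HCMV at MOI 1 PFU/cell; luciferase read at 72 h post infection, normalized to buffer-only and Salinomycin controls.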
HCV inh: inhibitors of hepatitis C virus infection | Huh7.5.1 HCVcc-Cre infection, luciferase reporter, 44 h | 340,000 compounds, 3.4% hits | AID 651820 | Potency, µM (series often up to 41.8 µM), inactives show at the highest dose activity change, negative = inhibition, usual class: inhibitors; note: potency is the fitted concentration of half-maximal effect
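A cell-based infection assay in which seeded cells (1,000 per well) receive test compound after 4 h, are inoculated with HCVcc-Cre at approximately 0.5 moi, and are incubated 44 h before luminescence detection.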
Pf growth 48h: P. falciparum growth inhibition at 48 hours (one generation). P. falciparum luciferase growth in erythrocytes, 48 h. Potency, µM (top dose mostly 28.7 µM), without a hit: at the top dose activity change, negative = inhibition, hits mostly inhibitors. 310,000 compounds, 5.9% hits. AID 504832; note: potency is the fitted concentration of half-maximal effect
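Luminescence readout; reporter = integrated firefly luciferase in P. falciparum. RBC culture at 2% hematocrit, 0.1% parasitemia final, 37 C/5% CO2; decreased signal taken as growth inhibition.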
Pf growth 96h: P. falciparum growth inhibition at 96 hour, primary screen for plastid delayed-death inhibitors; Potency, µM (series often up to 28.7 µM), for the others: top-dose activity change, negative = inhibition, most hits filed as inhibitors; P. falciparum luciferase reporter growth, 96 h; 320,000 compounds, 6.9% hits; AID 504834; note: potency is the fitted concentration of half-maximal effect
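Readout is luminescence from an integrated firefly luciferase in P. falciparum. Red cells, 2% hematocrit and 0.05% parasitemia final, were cultured with compound through two parasite generations (96 hours) at 37 C, 5% CO2.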
Numbers without * were called inactive; u = inconclusive; x = no result shown; + = active, no number; [ ] = remark or other dose. Sampled rows, rich in hits. Any-hit rate of the full collection: about 13%. Unless noted, calls come from the whole dose curve; as a rule, active = well fitted inhibition curve with a large enough effect; inconclusive = small, poorly fitted or top-dose-only effect, or another doubt; inactive = no such curve, though single readings can be large or run the other way. % is set by controls: 0 for no effect and ±100 for the full control effect.

SMILES	HCMV antiviral	HCV inh	Pf growth 48h	Pf growth 96h
O=C1N(c2ccccc2)c2ccccc2C1(Cc1ccncc1)Cc1ccncc1	-24	12%	u	u
CC(C)Cc1ccc(CN2CCCC(NC(=O)c3ccnn3C)C2)cc1 (configuration not stated)	-80*	11µM*	u	-17%
COc1cccc(NC(=O)Nc2cc(C(=O)NC(C)C)ccc2N2CC3CC(C2)c2cccc(=O)n2C3)c1 (configuration not stated)	u	-4%	12µM*	-9%
Cc1ccc(NS(=O)(=O)c2ccc3nc(-c4ccccc4)[nH]c3c2)cc1Cl	-10	x	x	x
Cc1ccc2nc(N(CCCN(C)C)C(=O)CCc3ccccc3)sc2c1	-38	u	u	u
O=C(CSc1oc(-c2ccco2)nc1S(=O)(=O)c1ccc(Cl)cc1)NCC1CCCO1 (configuration not stated)	-66*	u	x	u
CC(C)(C)NC(=S)N1CCn2cccc2C1c1cccnc1 (configuration not stated)	u	8%	4%	9.3µM*
O=C(CSc1nnc(Cn2c(=O)sc3ccccc32)n1CCc1ccccc1)N1CCOCC1	-10	-10%	9.3µM*	u
COc1ccc2nc(SCC(=O)N3CCCCCC3)c(C#N)cc2c1	18	6.3µM*	u	-16%
O=C(CC(=O)NCc1cccnc1)NCc1cccnc1	29	-5%	8%	10µM*
COc1cccc(OC)c1C1=NCC(=O)Nc2c1oc1ccc(Br)cc21	-95*	u	u	1.9µM*
COc1ccc(CCN2CC(C(=O)N(C)Cc3ccccn3)CCC2=O)cc1 (configuration not stated)	0	x	x	x
O=C(CSC1=Nc2ccccc2N=C(c2ccc(F)cc2)C1)NCc1ccccc1Cl	-32	x	x	x
O=C(CNC(=O)c1ccccc1)OCc1cccc([N+](=O)[O-])c1	-10	-9%	8%	0%
O=[N+]([O-])c1cc(C(F)(F)F)cc([N+](=O)[O-])c1N1CCN(S(=O)(=O)c2ccccc2)CC1	-17	u	u	15µM*
COc1ccc(S(=O)(=O)N2N=C(c3ccc(NS(C)(=O)=O)cc3)CC2c2ccco2)cc1 (configuration not stated)	-25	4%	-22%	-10%
Cc1ccccc1-c1nc(CS(=O)(=O)CC(=O)Nc2cccc(C(F)(F)F)c2)c(C)o1	-39	x	x	x
Cc1ccc(NC(=O)N2CCC(CN3CCCC3)CC2)c(C)c1	-38	x	x	x
O=C1c2ccccc2C(=O)C1(CO)c1ccc(OC(F)F)cc1	0	u	12µM*	126%
Cc1cccc(C(=O)Nc2c(C(=O)N3CCN(c4ccc(F)cc4)CC3)oc3ccccc23)c1	-21	x	x	x
Cc1cccc(-n2ncc3c(N4CCN(c5ccccc5)CC4)ncnc32)c1	+	x	x	x
CCOC(=O)C1=C(C)NC(SCC(=O)Nc2nc(C)cs2)=C(C#N)C1c1cccs1 (configuration not stated)	-40	x	2.1µM*	u
COc1ccc(/C=N/NC(=O)c2ccco2)cc1OCc1ccccc1	36	-11%	8.3µM*	u
Cc1ccc(NC(=O)c2cccc(S(=O)(=O)N(C)C3CCCCC3)c2)nc1	-31	-16%[8.37 µM]	5.2µM*	9.3µM*
Cc1cc(C)cc([C@H]2C[C@]34CN(Cc5ccccc5)S(=O)(=O)[C@H]3C[C@H]2O4)c1	-6	x	x	x
SMILES	HCMV antiviral	HCV inh	Pf growth 48h	Pf growth 96h
CN(C)[C@@H]1C(=O)C(C(N)=O)=C(O)[C@@]2(O)C(=O)C3=C(O)c4c(O)ccc(Cl)c4[C@@](C)(O)[C@H]3C[C@@H]12	37	0.89µM*	u	-26%
Cc1ccc(C(=O)c2no[n+]([O-])c2C(=O)c2ccc(C)cc2)cc1	-99*	u	0%	2%
Cc1ccc(S(=O)(=O)N2CCCN(C(=O)c3cc4ccccc4[nH]3)CC2)cc1	51	-6%	u	12µM*
COc1ccc(OC)c(NC(=O)c2cc(-c3cc(C)cc(C)c3O)n[nH]2)c1	-68*	4µM*	x	9.3µM*
CSCCC(NS(=O)(=O)c1ccc(C)cc1)C(=O)N1CCN(C(c2ccccc2)c2ccccc2)CC1 (configuration not stated)	-6	u	3.7µM*	6.6µM*
O=C(O)c1cccc(NS(=O)(=O)c2ccc(Oc3ccc(S(=O)(=O)Nc4cccc(C(=O)O)c4)cc3)cc2)c1	53	24%	x	x
Cc1onc(-c2c(F)cccc2Cl)c1C(=O)Nc1cc(S(=O)(=O)N2CCCCC2)ccc1O	-100*	u	x	x
CCOC(=O)c1c(-c2ccccc2)[nH]c2ccc(C)cc12	-16	x	x	x
CCCCN(C)C(=O)CN1C(=O)CCn2nc(-c3cn(C)c4ccccc34)cc21	3	x	x	x
OC(c1ccccc1)c1nc2ccccc2n1Cc1c(F)cccc1Cl (configuration not stated)	-11	x	x	x
Cc1cccc2c(=O)cc(CSc3ccccc3NC(=O)c3cccc(Cl)c3)[nH]c12	25	x	x	x
CC(C)c1ccc2oc(-c3ccc(Cl)c(NC(=O)c4cccs4)c3)nc2c1	-18	x	x	x
CCc1cc2c(=O)n(Cc3ccco3)c(SCC(=O)NC3CCS(=O)(=O)C3)nc2s1 (configuration not stated)	8	-19%	u	u
CCOC(=O)N1CCN(C(=O)c2ccc3c(=O)n(-c4ccccc4F)c(=S)[nH]c3c2)CC1	-39	4%	u	6%
Cc1ccc(Sc2c(C)nn(C(C)(C)C)c2OC(=O)C(C)(C)C)cc1	4	x	x	x
O=C(COc1ccccc1F)Nc1cc(S(=O)(=O)N2CCOCC2)ccc1N1CCOCC1	-5	-4%	12µM*	u
CCc1ccc(CN2CCc3nc(N4CCN(c5ccccc5F)CC4)ncc3C2)cc1	-28	x	x	x
Cc1cc(C(=O)N/N=C2\CC(=O)c3ccccc32)c(C)n1-c1ccc(F)cc1	-5	-29%	4.7µM*	2.3µM*
CC1=C(C(=O)NC2CCCC(C)C2C)C2(CCCCC2)OC1=O (configuration not stated)	19	14%	u	24%
Cn1c(N2CCOCC2)c(/C=N/O)c2ccccc21	-10	7%	6%	0%
CCNC(=S)N1CCN(C(c2ccccc2)c2ccccc2)CC1	-28	-14%	13µM*	8.3µM*
CCOC(=O)C1=C(CN2CCN(C(=O)c3ccco3)CC2)NC(=O)NC1c1ccc(Cl)cc1 (configuration not stated)	u	-16%	3.7µM*	u
Nc1c(C(=O)NCc2ccco2)c2nc3ccccc3nc2n1CCc1ccccc1F	u	u	10µM*	x
O=C(O)c1ccccc1-c1c2cc(Br)c(=O)c(Br)c-2oc2c(Br)c(O)c(Br)cc12	x	x	-11%	u
Cc1ccc([N+](=O)[O-])c(NC2OC(CO)C(O)C2O)c1 (configuration not stated)	63	25%	-18%	5.2µM*
COc1ccc2ccccc2c1CN1CCCC(CO)C1 (configuration not stated)	-3	-11%	1%	-1%

Source: PubChem BioAssay (National Center for Advancing Translational Sciences (NCATS))
